Reference: PubChem BioAssay (NCI)
Compounds without any hit were thinned out: in the full panel of roughly 79,000, 15% have a hit. Active and inactive are the calls of the source. Cut-off read from the data, not from the text of the source: active = growth inhibition above about 70%; inactive = the rest.

Key:
[1] = NCI Yeast Anticancer Drug Screen. Data for the rad50 strain (AID 155);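 note: 0% = growth of vehicle-only cultures of the same strain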; details: S. cerevisiae rad50 strain growth inhibition; at 50.0 µM; active compounds read high
Summary of the method: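 Compounds were tested on a yeast strain with an engineered DNA damage repair alteration; the reported value is growth inhibition normalised to vehicle treatment.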

[2] = NCI Yeast Anticancer Drug Screen. Data for the mec2-1 strain (AID 157); details: S. cerevisiae mec2-1 strain, at 50.0 µM, active compounds read high
Summary of the method: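 Readout is yeast growth inhibition, normalised to vehicle-treated controls, in the mec2-1 strain exposed to compound.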

[3] = NCI Yeast Anticancer Drug Screen. Data for the sgs1 mgt1 strain (AID 161);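 note: 0% = growth of cultures given vehicle only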; details: S. cerevisiae sgs1 mgt1 strain, at 50.0 µM, active compounds read high
Summary of the method: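 Yeast cells carrying a defined DNA-repair defect were exposed to test compounds. Growth inhibition was measured relative to vehicle-treated controls.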

[4] = NCI Yeast Anticancer Drug Screen. Data for the cln2 rad14 strain (AID 165);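 note: 0% = growth equal to vehicle treated cultures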; details: S. cerevisiae cln2 rad14 strain, at 50.0 µM, active compounds read high
Summary of the method: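 Relative to vehicle controls, growth inhibition of compound-treated cln2 rad14 yeast was recorded.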

[5] = NCI Yeast Anticancer Drug Screen. Data for the bub3 strain (AID 167); details: S. cerevisiae bub3 mutant strain, at 50.0 µM, active compounds read high
Summary of the method: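 Growth of a checkpoint-deficient yeast mutant is measured after compound exposure. Values represent inhibition relative to vehicle.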

[6] = NCI Yeast Anticancer Drug Screen. Data for the mlh1 rad18 strain (AID 175); details: S. cerevisiae mlh1 rad18 strain growth inhibition; at 50.0 µM; active compounds read high
Summary of the method: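 Test agents were incubated with a yeast strain of defined genotype (DNA damage repair defect). Inhibition of growth was derived by comparison with vehicle-exposed cultures.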

Measured: growth inhibition

O=C(NCCCCCCNC(=O)C1CCCN1C(=O)OCc1ccccc1)C1CCCN1C(=O)OCc1ccccc1 (stereo unspecified)
inactive: [1] 0.6% | [2] -24.2% | [3] -8.15% | [4] -1.9% | [5] -5.7% | [6] 6.4%

O=C(Nc1ccccc1)c1nccc2ccccc12
inactive: [1] 1.45% | [2] 13% | [3] -6.45% | [4] -17.1% | [5] 9.4% | [6] -3.95%

CCC(CC)C(=O)OCCCc1ccccc1
inactive: [1] 3.95% | [2] -0.05% | [3] 10.4% | [4] -7.4% | [5] 11.9% | [6] 4.4%

CC(C)=CCc1c(O)ccc(C(=O)[C@H]2C(c3ccc(O)cc3O)CC(C)=C[C@@H]2c2c(O)cc(O)c3c(=O)c(CC=C(C)C)c(-c4ccc(O)cc4O)oc23)c1O (stereo partly specified)
active: [1] 88.4% | [2] 90% | [3] 92% | [4] 89% | [5] 90.2% | [6] 89.8%

COC(=O)C1CCc2ccccc2C1=O (stereo unspecified)
inactive: [1] -12.6% | [2] -13.7% | [3] 1.95% | [4] 6.4% | [5] 2.7% | [6] 12.2%

Brc1cccc(-c2nnc(-c3ccc4ccccc4c3)o2)c1
inactive: [1] -5.85% | [2] -29.5% | [3] 6% | [4] 11.4% | [5] -9% | [6] -2.25%

COc1ccc(C2N(c3ccccc3)OC(=O)N2c2ccccc2)cc1 (stereo unspecified)
inactive: [1] 43.8% | [2] 7.2% | [3] 16.1% | [4] 9.1% | [5] 14.4% | [6] 20.8%

Cc1ccc(NC(=O)CCCC(=O)C(C#N)c2ccccc2Cl)cc1C (stereo unspecified)
inactive: [1] 0.15% | [2] -0.95% | [3] -5.75% | [4] -22.5% | [5] -10.1% | [6] -5.1%

COc1cc(OC)c2[nH]c3c(c(=O)c2c1)C(=O)c1[nH]c2c(OC)cc(OC)cc2c(=O)c1C3=O
inactive: [1] 26.8% | [2] 4.55% | [3] 12.8% | [4] 17.4% | [5] -3.55% | [6] 19.9%

COc1ccc(/C=C2\N=C(c3cccc(Cl)c3)OC2=O)cc1OC
inactive: [1] 14.6% | [2] 4.25% | [3] 18.2% | [4] 12.2% | [5] 6.3% | [6] -7.85%

CCOC(=O)c1ccnc2ccccc12
inactive: [1] -5.05% | [2] -3.75% | [3] 1.1% | [4] -4.85% | [5] 5.65% | [6] 3.7%

OCCOc1ccccc1-c1ccccc1
inactive: [1] -28.6% | [2] -14.3% | [3] -15.5% | [4] -14% | [5] -29.5% | [6] -7.65%

CC(C)(N)C(=O)N[C@@H]1C(=O)N2[C@@H]1SC(C)(C)[C@@H]2C(=O)O
inactive: [1] 8.4% | [2] 3.55% | [3] -19.2% | [4] -0.95% | [5] 5.9% | [6] 4%

O=c1nc(-c2ccccc2)cc(Cc2ccc3ccccc3n2)[nH]1
inactive: [1] 30.1% | [2] 25.8% | [3] 26.1% | [4] -29.8% | [5] 47% | [6] 28.9%

COC(C)CCOC(=O)c1ccc(C(C)C)cc1 (stereo unspecified)
inactive: [1] 6.45% | [2] 8% | [3] 10.2% | [4] -21.7% | [5] 8.75% | [6] 1.65%

NCCn1ccnc1
inactive: [1] 13.3% | [2] 1.7% | [3] -1.75% | [4] -19.8% | [5] -3.15% | [6] 1.4%

NC(=S)Nc1ccccc1Cl
inactive: [1] -14.3% | [2] -6.2% | [3] 15.6% | [4] -18.1% | [5] -10.8% | [6] 10.6%

COCC1C(COC)C2CCC1C2(Cc1ccccc1)Cc1ccccc1 (stereo unspecified)
inactive: [1] 1.4% | [2] 12.4% | [3] 18.1% | [4] -45.4% | [5] 0% | [6] -7.2%

CC/C(C)=N/NC(=O)c1ccc([N+](=O)[O-])cc1
inactive: [1] 22.7% | [2] 12% | [3] 20.8% | [4] 8.6% | [5] 0.95% | [6] 16.6%

O=C1OC(c2cccc(Cl)c2)=N/C1=C\c1cc(Br)ccc1O
inactive: [1] 20.6% | [2] 5.7% | [3] 27.8% | [4] 5.2% | [5] -0.4% | [6] 5.95%

COc1ccc(N)c(C(O)CCNC(C)=O)c1 (stereo unspecified)
inactive: [1] -20.1% | [2] -23.2% | [3] -25.9% | [4] -7.5% | [5] -43.5% | [6] -38.8%

NC(CO)CSCc1ccccc1 (stereo unspecified)
inactive: [1] 1.65% | [2] 1.6% | [3] 11.6% | [4] -4.4% | [5] 13.3% | [6] -0.65%

Cc1cc(Cl)c2ccc(Cl)c(C)c2n1
inactive: [1] 6.65% | [2] -8.55% | [3] 3.65% | [4] -11.1% | [5] 5.4% | [6] 0.15%

O=C(NCCCBr)Nc1cccc2c1CCCC2
inactive: [1] -7.45% | [2] 5.9% | [3] 2.5% | [4] -31.5% | [5] -20.9% | [6] -21.1%

CCOC(=O)C(C(=O)OCC)n1c(=O)c2c(ncn2C)n(C)c1=O
inactive: [1] 13.2% | [2] -0.55% | [3] -16.8% | [4] 16.1% | [5] 13% | [6] 10.3%

CSc1nc(NN)c([N+](=O)[O-])c(SC)n1
inactive: [1] -7.55% | [2] -0.7% | [3] 1.2% | [4] -2.65% | [5] -14.5% | [6] 15.6%

COc1ccccc1NS(=O)(=O)c1ccc2ncn(NS(=O)(=O)c3ccc(Cl)cc3)c(=O)c2c1
inactive: [1] 27.5% | [2] 15.7% | [3] 30.1% | [4] 0.05% | [5] 26% | [6] 18.1%

NC(=O)CN1CC(C2=C(O)CN(CC(N)=O)C2=O)=CC1=O
inactive: [1] -23.9% | [2] -8.6% | [3] -10.1% | [4] -43.5% | [5] -6.35% | [6] -9.2%

COc1ccc(NC(C)c2ccncc2)cc1 (stereo unspecified)
inactive: [1] -17.8% | [2] -16% | [3] -29% | [4] -9.95% | [5] -9.9% | [6] -46%

CC(C)=CC(=O)OC(C)(C)C
inactive: [1] 11.4% | [2] 1.65% | [3] 3.35% | [4] 6.1% | [5] 7.05% | [6] 23.7%

COc1cccc(/C=C\C(=O)c2ccccc(=O)c2O)c1OC
inactive: [1] 34.5% | [2] 23.4% | [3] 36.8% | [4] -5.4% | [5] 40.5% | [6] 40.9%

CCOC(=O)C(=O)SCC(NC(=O)OCc1ccccc1)C(=O)O (stereo unspecified)
inactive: [1] -12.9% | [2] -4.95% | [3] 11.7% | [4] -1.95% | [5] 7.75% | [6] -12.2%

CCCCCCCCSC(SCCCCCCCC)=C1C(=O)N(c2ccccc2)N=C1C
inactive: [1] -5.9% | [2] -12.3% | [3] 2.2% | [4] 19.6% | [5] -28.1% | [6] -13%

COc1ccc(/C=N/Nc2ccc(S(=O)(=O)O)cc2)cc1
inactive: [1] 5.45% | [2] -12.6% | [3] -18.7% | [4] -6.45% | [5] -21.2% | [6] 13.2%

COc1cccc2c1C(=O)c1c(O)c3c(c(O)c1C2=O)C[C@@](O)(C(C)=O)CC3S(=O)(=O)O (stereo partly specified)
inactive: [1] -14% | [2] -7.45% | [3] -24.4% | [4] -8.85% | [5] -14.9% | [6] 9.7%

CCOC(=O)NOC1CCCCO1 (stereo unspecified)
inactive: [1] 1.05% | [2] -6.8% | [3] -3.2% | [4] -14.6% | [5] -10.9% | [6] 4.95%

COC(=O)C(=O)C(C(=O)C(=O)Nc1nc(=S)[nH][nH]1)c1nc2ccc([N+](=O)[O-])cc2[nH]c1=O (stereo unspecified)
inactive: [1] 36% | [2] 20.6% | [3] 11.1% | [4] -17.6% | [5] 22.4% | [6] 18.9%

c1ccc(-c2ccc(C(=C(c3ccc(-c4ccccc4)cc3)c3ccc(-c4ccccc4)cc3)c3ccc(-c4ccccc4)cc3)cc2)cc1
inactive: [1] 1.1% | [2] -0.85% | [3] -9.9% | [4] -4.15% | [5] -4.7% | [6] -12.6%

CC(C)(NC(=O)OC12CC3CC(CC(C3)C1)C2)C(=O)O
inactive: [1] -11.1% | [2] -20.1% | [3] 3.1% | [4] -12.6% | [5] 3.45% | [6] -5.35%

O=C1CC2(CCCCC2)CC(=O)N1
inactive: [1] -6.25% | [2] -5.05% | [3] 8.3% | [4] -34.6% | [5] 6.9% | [6] -2.35%

N#C/C(=C1\SC(N=Nc2ccc(Cl)cc2)C(=O)N1c1ccccc1)c1nc2ccccc2[nH]1 (stereo unspecified)
inactive: [1] 6.6% | [2] 6.05% | [3] 6.75% | [4] -40.9% | [5] 3.05% | [6] -5.05%
